According to PubChem BioAssay (NCATS):
Inconclusive results are not listed. A call without a number means that no potency is given here. Active and inactive are the calls of the source. The call rests on the fitted dose curve; in most records, active means well fitted curve in the direction sought with a large enough effect; inconclusive means small, poorly fitted or top-dose-only effect, or another doubt; inactive means no such curve, though single readings can be large; an effect the other way counts as inactive or inconclusive.

Experiments:
[1] = test system: Zika virus NS2B-NS3 protease; assay: Primary screen GU AMC qHTS for Zika virus inhibitors (AID 1347154); further: nearly all actives have a fitted effect of over 70% in size; further: potency means the concentration at half of the fitted maximal effect
How it was run: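 Fluorogenic AMC-substrate cleavage by noncovalent NS2B-NS3 protease complex (25 nM, pH 8.0 Tris buffer with Tween 20) followed for 15 minutes at room temperature (~20% conversion). Percent inhibition from ex340/em450 signal change, fitted by 4-parameter Hill equation.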

[2] = test system: Zika virus NS2B-NS3 protease (linked construct); assay: Confirmatory screen NINDS AMC qHTS for Zika virus inhibitors (AID 1347152); further: nearly all actives have a fitted effect of over 70% in size; further: potency means the concentration at half of the fitted maximal effect
How it was run: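 Concentration-response confirmation used the NINDS linked protease (NS2B hydrophilic domain joined to NS3 protease domain), 1 nM, with a 15-min compound preincubation. Substrate, Nle-KRR-AMC at 10 microM, was read by UV fluorescence before and after 15 min.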

[3] = test system: Zika virus NS2B-NS3 protease (unlinked complex); assay: Confirmatory screen GU AMC qHTS for Zika virus inhibitors (AID 1347153); further: nearly all actives have a fitted effect of over 70% in size; further: potency means the concentration at half of the fitted maximal effect
How it was run: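 Noncovalent NS2B hydrophilic domain/NS3 protease complex (25 nM) in 10 mM Tris-HCl pH 8.0, 0.01% Tween 20 was preincubated 15 min at room temperature with compounds. Then 10 µM AMC substrate (Km 18.3 µM) was added; fluorescence was read over 15 min and fitted to a 4-parameter Hill equation.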

[4] = Confirmatory screen GU Rhodamine qHTS for Zika virus inhibitors qHTS (AID 1347157); details: purified enzyme assay, Rhodamine110 substrate fluorescence, 15 min; further: potency means the concentration at half of the fitted maximal effect; nearly all actives have a fitted effect of over 70% in size
How it was run: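 A qHTS format was used, with compound concentrations ranging up to 114 microM. Each compound was preincubated with 25 nM NS2B-NS3 protease, and the substrate was then added at 1.5 microM. Curves were fitted with a 4-parameter Hill model.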

[5] = ZIKV-mCherry secondary qHTS for Zika virus inhibitors (AID 1347158); further: potency means the concentration at half of the fitted maximal effect
How it was run: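 Read-out is percent infection: mCherry-positive Vero cells (nuclear-proximal intensity >450 RFU, 3 SD above negative controls) counted by high-content imaging of Hoechst-stained, PFA-fixed wells after 48-72 h with ZIKV-mCherry at MOI 1 and compound.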

[6] = test system: Zika virus NS2B-NS3 protease (unlinked complex); assay: Primary screen GU Rhodamine qHTS for Zika virus inhibitors: Unlinked NS2B-NS3 protease assay (AID 1347159); further: nearly all actives have a fitted effect of over 60% in size; further: potency means the concentration at half of the fitted maximal effect
How it was run: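 Buffer 10 mM Tris-HCl pH 8.0, 0.01% Tween 20. Unlinked protease 25 nM; compound preincubation 15 min, RT, protected from light. Substrate Rhod110, 1.5 microM; ~15% conversion in 15 min.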

[7] = test system: Zika virus NS2B-NS3 protease (linked construct); assay: Primary screen NINDS Rhodamine qHTS for Zika virus inhibitors (AID 1347160); further: nearly all actives have a fitted effect of over 55% in size; further: potency means the concentration at half of the fitted maximal effect
How it was run: (§1)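 Aprotinin served as in-plate control. Conditions: 25 nM linked NS2B-NS3, pH 8.0 Tris buffer, titrated compounds, 15 min preincubation and 15 min reaction with 1.5 microM Rhod110 substrate at room temperature.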

[8] = Confirmatory screen NINDS Rhodamine qHTS for Zika virus inhibitors (AID 1347161); further: nearly all actives have a fitted effect of over 60% in size; further: potency means the concentration at half of the fitted maximal effect
How it was run: as §1

[9] = test system: Zika virus NS2B-NS3 protease (linked); assay: 384 well plate NINDS AMC confirmatory qHTS for Zika virus inhibitors (AID 1347163); further: nearly all actives have a fitted effect of over 50% in size; further: potency means the concentration at half of the fitted maximal effect
How it was run: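 Enzyme (5, 30 or 60 nM final) first met test compounds for ~15 min. The AMC-tagged peptide Ac-VKTGKR-AMC followed at 30 microM. Fluorescence was then recorded at 25 min and scaled against no-enzyme and no-inhibitor wells.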

[10] = test system: Zika virus NS2B-NS3 protease (linked construct); assay: 384 well plate NINDS Rhodamine confirmatory qHTS for Zika virus inhibitors (AID 1347164); further: nearly all actives have a fitted effect of over 65% in size; further: potency means the concentration at half of the fitted maximal effect
How it was run: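 Cleavage of Ac-LKRR-Rhodamine 110 (10 microM final) by linked protease (final 5, 30 or 60 nM) was followed as fluorescence at 485/538 nm after 25 min, room temperature, dark. Compounds preincubated ~15 min.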

[11] = Vero cells viability qHTS for Zika virus inhibitors (AID 1347167)
How it was run: (§2)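 Luminescent ATP readout (CellTiter Glo) after 30 min at 37 degrees C gives viability; cells in DMEM + 4% FBS were treated 24 to 48 hours with compound, following overnight attachment.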

[12] = Tertiary RLuc qRT-PCR qHTS assay for Zika virus inhibitors (AID 1347169); further: nearly all actives have a fitted effect of over 55% in size; further: potency means the concentration at half of the fitted maximal effect
How it was run: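 Inhibition of ZIKV-RLuc replication in Vero cells, read as Renilla luminescence 1-1.5 hrs after live-cell substrate addition, following 48-72 hrs infection at MOI 1-2 in presence of compound.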

[13] = HepG2 cells viability qHTS for Zika virus inhibitors (AID 1347168); further: potency means the concentration at half of the fitted maximal effect
How it was run: as §2

[14] = OV-KATE Cancer Cell Toxicity qHTS against the NCATS CANVASS Library (AID 1347345)
How it was run: (§3)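 Viability read-out: CellTiter-Glo luminescence after 72 h compound exposure at 37 °C/5% CO2. Cells plated at 1000/well, 4 h pre-incubation; 11-point titration. Bortezomib served as control.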

[15] = HPAF-II Cancer Cell Toxicity qHTS against the NCATS CANVASS Library (AID 1347346); further: series mostly up to about 38 µM; nearly all actives have a fitted effect of over 55% in size
How it was run: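 1000 HPAF-II cells/well; 4 h pre-incubation; 11-pnt compound titration; 72 h, 37 degrees C/5% CO2; CellTiter-Glo, 15 min RT; luminescence read.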

[16] = UWB1.289 Cancer Cell Toxicity qHTS against the NCATS CANVASS Library (AID 1347347); details: UWB1.289 viability, CellTiter-Glo luminescence, 72 h; further: potency means the concentration at half of the fitted maximal effect; nearly all actives have a fitted effect of over 60% in size
How it was run: as §3

[17] = OV-SAHO Cancer Cell Toxicity qHTS against the NCATS CANVASS Library (AID 1347348); further: series mostly up to about 38 µM; nearly all actives have a fitted effect of over 55% in size
How it was run: as §3

[18] = Panc-1005 Cancer Cell Toxicity qHTS against the NCATS CANVASS Library (AID 1347349); further: series mostly up to about 38 µM; nearly all actives have a fitted effect of over 60% in size
How it was run: as §3

SMILES: NC(=O)c1cccc(-c2cccc(OC(=O)NC3CCCCC3)c2)c1
- Potency [1]: inactive

SMILES: C[C@](Cc1c[nH]c2ccccc12)(NC(=O)OC1C2CC3CC(C2)CC1C3)C(=O)NC[C@H](NC(=O)CCC(=O)O)c1ccccc1 (stereo partly specified)
- Potency [1]: inactive

SMILES: C[C@@H]1CC[C@@]2(OC1)OC1CC3C4CC=C5CC(O)CCC5(C)C4CCC3(C)C1[C@@H]2C (stereo partly specified)
- Potency [1]: inactive

SMILES: CC(C)c1cc(C(C)C)c(CC(=O)NS(=O)(=O)Oc2c(C(C)C)cccc2C(C)C)c(C(C)C)c1
- Potency [2]: 7.84 µM (active)
- Potency [3]: 11.1 µM (active)
- Potency [4]: 2.21 µM (active)
- Potency [5]: 3.16 µM (active)
- Potency [6]: 3.16 µM (active)
- Potency [7]: 3.16 µM (active)
- Potency [8]: 2.21 µM (active)
- Potency [9]: 3.16 µM (active)
- Potency [10]: inactive
- outcome [11]: inactive
- Potency [12]: 5.87 µM (active)

SMILES: CCCCCCCCc1ccc(CCC(N)(CO)CO)cc1
- Potency [2]: inactive
- Potency [3]: inactive
- Potency [1]: inactive
- Potency [5]: inactive
- Potency [8]: inactive
- Potency [9]: 70.8 µM (active)
- Potency [10]: inactive
- Potency [13]: 26.2 µM (active)
- Potency [12]: 16.5 µM (active)

SMILES: Nc1ccn(C2CO[C@H](CO)O2)c(=O)n1 (stereo partly specified)
- Potency [1]: inactive
- Potency [6]: inactive
- Potency [7]: inactive

SMILES: C[C@H](CCC(=O)O)[C@H]1CCC2C3C[C@H](O)[C@@H]4C[C@H](O)CC[C@]4(C)C3CC[C@@]21C (stereo partly specified)
- Potency [1]: inactive

SMILES: CC1=C(C(=O)Nc2cc3cn[nH]c3cc2F)C(c2ccc(Cl)cc2F)N=C(c2ccnc(Cl)c2)N1 (stereo unspecified)
- Potency [1]: inactive
- Potency [6]: inactive
- Potency [7]: inactive

SMILES: CC(=O)OCC(=O)[C@@]1(O)CC[C@H]2[C@@H]3CCC4=CC(=O)CC[C@]4(C)[C@@H]3C(=O)C[C@@]21C
- Potency [1]: inactive

SMILES: N[C@H]1CN(c2c(F)cc3c(=O)c(C(=O)O)cn(C4C[C@@H]4F)c3c2Cl)CC12CC2 (stereo partly specified)
- Potency [1]: inactive
- Potency [6]: inactive
- Potency [7]: inactive

SMILES: CC(=O)OCC(=O)[C@@]12N=C(C)O[C@H]1C[C@H]1[C@@H]3CCC4=CC(=O)C=C[C@]4(C)[C@@H]3[C@@H](O)C[C@@]12C
- Potency [1]: inactive

SMILES: COc1ccc(Nc2nccc(NCCO)n2)cc1
- Potency [1]: inactive

SMILES: Nc1ncn([C@@H]2O[C@H](CO)[C@@H](O)[C@@H]2O)c(=O)n1
- Potency [1]: inactive

SMILES: C[C@H]1C[C@H]2[C@@H]3CCC4=CC(=O)C=C[C@]4(C)[C@@H]3C(=O)C[C@]2(C)[C@@]1(O)C(=O)CO
- Potency [1]: inactive

SMILES: CN1[C@H]2CC(OC(=O)[C@@H](CO)c3ccccc3)C[C@H]1[C@H]1O[C@H]12 (stereo partly specified)
- Potency [1]: inactive

SMILES: CCN1CCN(C(=O)N[C@H](C(=O)N[C@@H]2C(=O)N3C(C(=O)O)=C(CSc4nnnn4C)CS[C@@H]23)c2ccc(O)cc2)C(=O)C1=O
- Potency [1]: inactive

SMILES: CCOC(=O)N1CCN([N+]([O-])=NOc2ccc([N+](=O)[O-])cc2C#N)CC1
- Potency [1]: inactive

SMILES: C[C@]12C=CC(=O)N[C@@H]1CC[C@H]1[C@H]3CC[C@@H](C(=O)Nc4cc(C(F)(F)F)ccc4C(F)(F)F)[C@@]3(C)CC[C@@H]12
- Potency [1]: inactive

SMILES: c1cncc(CN2CCC(n3ncc4c(N5CCOCC5)nc(-c5ccc6[nH]ccc6c5)nc43)CC2)c1
- Potency [1]: inactive
- Potency [6]: inactive
- Potency [7]: inactive

SMILES: COc1cc(N2CCC(C(N)=O)CC2)ccc1Nc1nc(N)c(Cl)c(Nc2ccccc2S(=O)(=O)C(C)C)n1
- Potency [1]: inactive

SMILES: Cc1ccccc1C(=O)Nc1ccc(C(=O)N2CCCC(O)c3cc(Cl)ccc32)c(C)c1 (stereo unspecified)
- Potency [1]: inactive
- Potency [6]: inactive
- Potency [7]: inactive

SMILES: CCc1ccc(C(=O)Nc2cc(CN3CCN(C)CC3)cc(C(F)(F)F)c2)cc1C#Cc1cnc2ccnn2c1
- Potency [1]: inactive
- Potency [6]: inactive
- Potency [7]: inactive

SMILES: O=c1c(O)c(-c2ccc(O)c(O)c2)oc2cc(O)ccc12
- Potency [1]: 17.1 µM (active)
- Potency [4]: 44.7 µM (active)
- Potency [5]: inactive
- Potency [7]: 22 µM (active)
- Potency [8]: 44.7 µM (active)
- Potency [9]: inactive
- Potency [10]: 316 µM (active)
- Potency [12]: inactive
- outcome [14]: inactive
- outcome [15]: inactive
- Potency [16]: 7.47 µM (active)
- outcome [17]: inactive
- Potency [18]: inactive

SMILES: c1coc(CNc2ncnc3nc[nH]c23)c1
- Potency [1]: inactive

SMILES: C[C@@H]1[C@H](C)CC[C@]2(C(=O)O)CC[C@]3(C)C(=CC[C@@H]4[C@@]5(C)C[C@@H](O)[C@H](O)[C@@](C)(CO)[C@H]5CC[C@]43C)[C@@H]12
- Potency [1]: inactive

SMILES: CN(C)CCN1C(=O)c2cccc3cc(N)cc(c23)C1=O
- Potency [1]: inactive

SMILES: COc1cc(OC)c(NC(=O)Nc2cc(C)on2)cc1Cl
- Potency [1]: inactive

SMILES: C=CCNC1=C2C[C@@H](C)C[C@H](OC)[C@@H](O)[C@@H](C)C=C(C)[C@H](OC(N)=O)[C@@H](OC)C=CC=C(C)C(=O)NC(=CC1=O)C2=O
- Potency [1]: inactive

SMILES: CN(C)c1ccc2cc(C(=O)N[C@@H](CCCN=C(N)CCl)C(=O)NCc3ccccc3)ccc2c1
- Potency [1]: inactive
